Results reported in PubChem BioAssay (EPA / NIEHS).
Calls of active or inactive are those of the source. How the source made its calls: active means hit-call score of the fitted dose curve at least 0.9, where 1 is the maximum; inactive means score below 0.9.

Experiments:
[1] = read-out: Macrophage colony-stimulating factor (MCSF), CSF1 (gene 1435); assay: BSK_hDFCGF_MCSF: BioMAP Diversity Plus: hDFCGF Assay for Macrophage colony-stimulating factor (MCSF) Biomarker Activity (AID 2283060); conditions: primary human foreskin fibroblasts; actives raise or lower the signal
In short: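 Human foreskin primary fibroblasts were treated with test chemical for 24 h, and M-CSF was then measured by ELISA. Data were fitted bidirectionally against DMSO as the negative control and activity baseline.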

[2] = BSK_hDFCGF_SRB: Viability Assessment in the BioMAP Diversity Plus: hDFCGF Assay (AID 2283061); conditions: primary human foreskin fibroblasts;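 further: cells exposed to compound for 24 h before the read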
In short: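 Human foreskin primary fibroblasts were treated with compound and assessed 24 h after dosing. Total protein was measured by sulforhodamine B staining (0.1% SRB after 10% TCA fixation, 560 nm read) as a cytotoxicity marker, with bidirectional fitting against DMSO baseline.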

[3] = read-out: TIMP metallopeptidase inhibitor 1 (TIMP1), TIMP1 (gene 7076); assay: BSK_hDFCGF_TIMP1: BioMAP Diversity Plus: hDFCGF Assay for TIMP metallopeptidase inhibitor 1 (TIMP1) Biomarker Activity (AID 2283062); conditions: primary human foreskin fibroblasts; actives raise or lower the signal
In short: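 Primary human foreskin fibroblasts in the hDFCGF system were dosed with compound for 24 h, then TIMP-1 was measured by ELISA. Activity was fitted bidirectionally relative to DMSO control; parallel SRB staining assessed cytotoxicity.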

[4] = read-out: Monokine induced gamma interferon (MIG), CXCL9 (gene 4283); assay: BSK_hDFCGF_MIG: BioMAP Diversity Plus: hDFCGF Assay for Monokine induced gamma interferon (MIG) Biomarker Activity (AID 2283063); conditions: primary human foreskin fibroblasts; actives raise or lower the signal
In short: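 ELISA read-out of MIG from primary human dermal fibroblasts 24 h post-dosing. Gain or loss of signal fitted bidirectionally, DMSO as baseline.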

[5] = read-out: Matrix Metallopeptidase 1 (MMP1), MMP1 (gene 4312); assay: BSK_hDFCGF_MMP1: BioMAP Diversity Plus: hDFCGF Assay for Matrix Metallopeptidase 1 (MMP1) Biomarker Activity (AID 2283064); conditions: primary human foreskin fibroblasts; actives raise or lower the signal
In short: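 hDFCGF primary fibroblasts (human foreskin); chemical added; 24 h; MMP1 by ELISA; bidirectional fit vs DMSO.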

[6] = read-out: Vascular cell adhesion molecule 1 (VCAM1), VCAM1 (gene 7412); assay: BSK_hDFCGF_VCAM1: BioMAP Diversity Plus: hDFCGF Assay for Vascular cell adhesion molecule 1 (VCAM1) Biomarker Activity (AID 2283065); conditions: primary human foreskin fibroblasts; actives raise or lower the signal;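 on AC50: VCAM-1 protein level quantified by ELISA after 24 h chemical exposure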
In short: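 Primary human foreskin fibroblasts (hDFCGF system) were dosed with chemical and VCAM-1 was measured by ELISA 24 h later. Bidirectional curve fitting used DMSO as negative control and activity baseline.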

[7] = read-out: Plasminogen activator inhibitor-1 (PAI1), SERPINE1 (gene 5054); assay: BSK_hDFCGF_PAI1: BioMAP Diversity Plus: hDFCGF Assay for Plasminogen activator inhibitor-1 (PAI1) Biomarker Activity (AID 2283066); conditions: primary human foreskin fibroblasts; actives raise or lower the signal
In short: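 Human foreskin fibroblast primary cells, 24 h chemical exposure; PAI-1 measured by ELISA. Bidirectional fitting relative to DMSO; parallel cultures stained with SRB for total protein to flag overt cytotoxicity.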

[8] = read-out: Intercellular Adhesion Molecule 1 (ICAM1), ICAM1 (gene 3383); assay: BSK_KF3CT_ICAM1: BioMAP Diversity Plus: KF3CT Assay for Intercellular Adhesion Molecule 1 (ICAM1) Biomarker Activity (AID 2283067); conditions: primary human keratinocytes with fibroblasts; actives raise or lower the signal
In short: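 Human keratinocyte plus foreskin fibroblast primary co-culture was exposed to chemical for 24 h. ICAM-1 was then quantified by ELISA, and the data were fit bidirectionally against DMSO as the negative control and baseline.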

[9] = read-out: Interferon-gamma inducible Protein 10 (IP10), CXCL10 (gene 3627); assay: BSK_KF3CT_IP10: BioMAP Diversity Plus: KF3CT Assay for Interferon-gamma inducible Protein 10 (IP10) Biomarker Activity (AID 2283068); conditions: primary human keratinocytes with fibroblasts; actives raise or lower the signal
In short: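 In a primary skin co-culture of keratinocytes and fibroblasts, IP-10 is quantified by ELISA at 24 h after dosing. SRB staining of parallel wells monitors overt toxicity. Curves are fitted both directions against DMSO.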

[10] = BSK_KF3CT_SRB: Viability Assessment in the BioMAP Diversity Plus: KF3CT Assay (AID 2283069); conditions: primary human keratinocytes with fibroblasts;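 further: fitted for both signal gain and loss against DMSO baseline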
In short: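 Keratinocytes co-cultured with foreskin fibroblasts (human primary); chemical added, 24 h; fix 10% TCA, stain 0.1% SRB, A560. Bidirectional fit vs DMSO.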

[11] = read-out: Interleukin-1 alpha (IL1a), IL1A (gene 3552); assay: BSK_KF3CT_IL1a: BioMAP Diversity Plus: KF3CT Assay for Interleukin-1 alpha (IL1a) Biomarker Activity (AID 2283070); conditions: primary human keratinocytes with fibroblasts; actives raise or lower the signal
In short: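 Chemicals were dosed onto co-cultured human keratinocytes and foreskin fibroblasts, IL-1a was quantified by ELISA at 24 h, and activity was fitted in both directions relative to DMSO controls.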

[12] = read-out: TIMP metallopeptidase inhibitor 2 (TIMP2), TIMP2 (gene 7077); assay: BSK_KF3CT_TIMP2: BioMAP Diversity Plus: KF3CT Assay for TIMP metallopeptidase inhibitor 2 (TIMP2) Biomarker Activity (AID 2283071); conditions: primary human keratinocytes with fibroblasts; actives raise or lower the signal
In short: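 Co-culture of human primary keratinocytes and foreskin fibroblasts, measured 24 h after chemical dosing. TIMP-2 quantified by ELISA and fitted in both directions relative to DMSO. Cytotoxicity checked in parallel cultures by SRB total-protein staining.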

[13] = read-out: C-C motif chemokine 2 (Homo sapiens) (UniProt P13500); assay: BSK_KF3CT_MCP1: BioMAP Diversity Plus: KF3CT Assay for Monocyte Chemoattractant Protein 1 (MCP1/CCL2) Biomarker Activity (AID 2283073); conditions: primary human keratinocytes with fibroblasts; actives raise or lower the signal
In short: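 Human keratinocyte plus foreskin fibroblast primary co-culture exposed to chemical for 24 h. MCP-1 levels measured by ELISA. Bidirectional curve fitting relative to DMSO negative control as baseline.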

[14] = read-out: Matrix Metallopeptidase 9 (MMP9), MMP9 (gene 4318); assay: BSK_KF3CT_MMP9: BioMAP Diversity Plus: KF3CT Assay for Matrix Metallopeptidase 9 (MMP9) Biomarker Activity (AID 2283074); conditions: primary human keratinocytes with fibroblasts; actives raise or lower the signal;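 on AC50: MMP9 protein level quantified by ELISA in the co-culture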
In short: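 Human keratinocyte/foreskin fibroblast co-culture; compound added; 24 h; MMP-9 by ELISA; bidirectional fit vs DMSO baseline.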

[15] = read-out: urokinase plasminogen activator (uPA), PLAU (gene 5328); assay: BSK_KF3CT_uPA: BioMAP Diversity Plus: KF3CT Assay for urokinase plasminogen activator (uPA) Biomarker Activity (AID 2283075); conditions: primary human keratinocytes with fibroblasts; actives raise or lower the signal
In short: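 ELISA readout of uPA, analyzed for signal gain or loss relative to DMSO, from a human primary keratinocyte–foreskin fibroblast co-culture measured 24 h after chemical treatment.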

CD40, CD40 (gene 958) = assay: BSK_LPS_CD40: BioMAP Diversity Plus: LPS Assay for CD40 Biomarker Activity (AID 2283076); conditions: primary human HUVEC with PBMC; actives raise or lower the signal
In short: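 Primary human umbilical vein endothelial cells co-cultured with peripheral blood mononuclear cells, LPS-stimulated, were dosed with chemical and read 24 h later. CD40 levels were measured by ELISA and fitted bidirectionally against DMSO as negative control and baseline.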

[16] = read-out: E-selectin (Homo sapiens) (UniProt P16581); assay: BSK_LPS_Eselectin: BioMAP Diversity Plus: LPS Assay for Eselectin Biomarker Activity (AID 2283077); conditions: primary human HUVEC with PBMC; actives raise or lower the signal
In short: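 Human umbilical vein endothelial cells co-cultured with peripheral blood mononuclear cells under LPS stimulation; E-selectin measured by ELISA 24 h after chemical dosing. Activity fitted bidirectionally against DMSO as negative control and baseline.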

[17] = read-out: Interleukin-8 (IL8), CXCL8 (gene 3576); assay: BSK_LPS_IL8: BioMAP Diversity Plus: LPS Assay for Interleukin-8 (IL8) Biomarker Activity (AID 2283078); conditions: primary human HUVEC with PBMC; actives raise or lower the signal
In short: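 Human umbilical vein endothelial cells co-cultured with PBMC were stimulated with LPS; IL-8 levels were measured by ELISA 24 h after chemical dosing. Activity was fitted bidirectionally against DMSO as negative control and baseline.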

[18] = BSK_LPS_SRB: Viability Assessment in the BioMAP Diversity Plus: LPS Assay (AID 2283079); conditions: primary human HUVEC with PBMC;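 further: total protein by sulforhodamine B absorbance as a cytotoxicity measure; measured one day after compound addition; fitted in both directions against DMSO so loss or gain of signal counts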
In short: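 Human umbilical vein endothelial cells co-cultured with PBMC (LPS system) were dosed for 24 h. Total protein was stained with 0.1% sulforhodamine B after 10% TCA fixation, read at 560 nm, and fitted bidirectionally against DMSO baseline.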

Measured: AC50

Sequence of E-selectin (Homo sapiens) (P16581 whole entry, looked up): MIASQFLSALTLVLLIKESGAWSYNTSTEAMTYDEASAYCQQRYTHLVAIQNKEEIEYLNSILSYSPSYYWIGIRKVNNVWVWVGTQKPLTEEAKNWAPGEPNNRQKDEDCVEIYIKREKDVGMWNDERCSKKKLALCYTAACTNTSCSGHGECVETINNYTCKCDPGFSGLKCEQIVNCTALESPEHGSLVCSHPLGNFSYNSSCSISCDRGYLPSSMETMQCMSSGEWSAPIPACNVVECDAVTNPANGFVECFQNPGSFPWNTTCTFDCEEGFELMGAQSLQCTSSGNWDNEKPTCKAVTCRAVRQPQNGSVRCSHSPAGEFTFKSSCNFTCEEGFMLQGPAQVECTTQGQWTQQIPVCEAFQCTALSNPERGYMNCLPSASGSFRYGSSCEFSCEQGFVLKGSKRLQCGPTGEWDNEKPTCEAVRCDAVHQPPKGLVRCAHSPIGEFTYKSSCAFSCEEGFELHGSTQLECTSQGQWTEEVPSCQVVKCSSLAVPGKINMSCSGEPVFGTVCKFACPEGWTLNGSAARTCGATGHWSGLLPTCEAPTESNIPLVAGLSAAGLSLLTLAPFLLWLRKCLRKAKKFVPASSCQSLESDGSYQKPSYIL

CCCN(CC)CC1COC2(CCC(C(C)(C)C)CC2)O1 (configuration not stated)
active: [3] 3.97 µM | [4] 0.602 µM | [5] 1.43 µM | [9] 3.97 µM | [12] 6.62 µM | [13] 0.739 µM | [17] 15.7 µM
inactive: all other assays above

COP(=O)(OC)O/C(C)=C/C(=O)N(C)C
not listed: [18]
inactive: all other assays above

O=P(O)(O)CCCl
not listed: [16] | [18]
inactive: all other assays above

COC(=O)c1c(C(F)F)nc(C(F)(F)F)c(C2=NCCS2)c1CC(C)C
active: [9] 21.8 µM | CD40, CD40 (gene 958) 7.78 µM | [18] 31.9 µM
inactive: all other assays above

Cc1cc(C)nc(Nc2ccccc2)n1
active: [17] 26.8 µM
not listed: [16]
inactive: all other assays above

CNC(=O)N(C)c1nnc(C(C)(C)C)s1
not listed: [16] | [18]
inactive: all other assays above

O=C(O)c1c(Cl)ccc2cc(Cl)cnc12
not listed: [16] | [18]
inactive: all other assays above

CNC(=O)Oc1cccc2ccccc12
active: [1] 29.7 µM | [5] 3.91 µM | [6] 20 µM | CD40, CD40 (gene 958) 20 µM
not listed: [3] | [16] | [18]
inactive: all other assays above

OC(c1ccc(Cl)cc1)(c1ccc(Cl)cc1)C(Cl)(Cl)Cl
active: [1] 8.17 µM | [2] 10.5 µM | [3] 11.4 µM | [4] 10.1 µM | [5] 11 µM | [6] 8.87 µM | [7] 11 µM | [8] 11.6 µM | [9] 9.49 µM | [10] 6.45 µM | [11] 8.05 µM | [12] 9.48 µM | [13] 11 µM | [14] 7.26 µM | [15] 7.28 µM | CD40, CD40 (gene 958) 30.5 µM | [16] 30.9 µM | [17] 30.6 µM

COCc1cnc(C2=NC(C)(C(C)C)C(=O)N2)c(C(=O)O)c1 (configuration not stated)
active: [9] 12.3 µM
inactive: all other assays above

CC1(C)C(C=C(Cl)Cl)C1C(=O)OC(C#N)c1cccc(Oc2ccccc2)c1 (configuration not stated)
active: [18] 3.97 µM
not listed: [16]
inactive: all other assays above

CC(C)=CC1C(C(=O)OCc2coc(Cc3ccccc3)c2)C1(C)C (configuration not stated)
active: [1] 11.1 µM
not listed: [16]
inactive: all other assays above

CN/C(=N\[N+](=O)[O-])NCc1cnc(Cl)s1
not listed: [16] | [18]
inactive: all other assays above

CCN(CC)c1nc(C)cc(OP(=S)(OC)OC)n1
active: [1] 14.6 µM | [5] 4.09 µM | [6] 27 µM | [7] 11.3 µM | CD40, CD40 (gene 958) 19.5 µM
not listed: [16]
inactive: all other assays above

CO/N=C(/C1=NOCCO1)c1ccccc1Oc1ncnc(Oc2ccccc2Cl)c1F
active: [3] 8.26 µM | [9] 7.33 µM | [11] 20 µM | [13] 28.6 µM | [14] 30.6 µM | CD40, CD40 (gene 958) 13 µM | [16] 15.2 µM | [17] 20 µM | [18] 11.4 µM
inactive: all other assays above

CS(=O)(=O)c1ccc(C(=O)C2C(=O)CCCC2=O)c([N+](=O)[O-])c1
not listed: [16] | [18]
inactive: all other assays above

CC(C)C1(C)N=C(c2ncccc2C(=O)O)NC1=O (configuration not stated)
not listed: [18]
inactive: all other assays above

Clc1cccc(C(Cl)(Cl)Cl)n1
inactive: all assays above
